# Sampled rows, rich in hits. Any-hit rate of the full collection: about 11%.
# G9a inh = blocks human histone lysine methyltransferase G9a; Q96KQ7; G9a H3K9 monomethylation, AlphaScreen, 2 h; Potency, µM (top dose mostly 102 µM), inactives show top-dose activity, negative = inhibition, most hits filed as inhibitors; 350,000 tested, 8.8% active; also: potency is read from the fitted curve at half-maximal effect; % is scaled to controls: 0 for no effect and ±100 for the full control effect; nearly all actives have a fitted effect of over 75% in size
# Target sequence (Q96KQ7 913-1193 limits assumed): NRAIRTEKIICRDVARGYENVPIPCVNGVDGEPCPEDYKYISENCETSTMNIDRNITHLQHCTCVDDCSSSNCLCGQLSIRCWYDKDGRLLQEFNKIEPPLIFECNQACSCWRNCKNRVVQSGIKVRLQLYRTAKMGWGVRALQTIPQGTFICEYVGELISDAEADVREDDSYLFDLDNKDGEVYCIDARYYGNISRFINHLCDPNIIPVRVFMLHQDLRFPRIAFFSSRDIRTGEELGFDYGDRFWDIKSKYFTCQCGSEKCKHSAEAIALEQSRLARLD
#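 Readings reflect AlphaScreen signal from monomethyl-H3K9 antibody detection. HMT at 20 nM; substrate b-H3K9 500 nM; cofactor SAM 20 uM; 2 h RT reaction; compounds tested as titrations in qHTS with 15 min preincubation.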
# PI5P4Ka inh = inhibitors of human PI5P4K alpha; 330,000 tested, 1.2% active; PI5P4Kalpha enzyme, ADP-Glo luminescence, 60 min; hits give low values; max response, %; P48426; active = max response of -50% or lower; inconclusive = between -30% and -50%; inactive = -30% or higher; also: value at the top dose of about 77 µM; % is scaled to controls: 0 for no effect and ±100 for the full control effect
#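 ADP-Glo luminescence end-point after a 60 min room-temperature kinase reaction. PI5P4Kalpha and substrate in HEPES pH 7.4 buffer with EGTA, 0.1% CHAPS and 5% DMSO; ATP at 5 microM final.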
# JMJD2A Tudor inh = inhibitors of human JMJD2A Tudor domain | O75164 | AlphaScreen JMJD2A-Tudor / H3K4me3 peptide binding | Potency, µM (series often up to 114 µM), for the others: top-dose activity change, negative = inhibition, hits mostly inhibitors | 390,000 tested, 4.4% active | AID 504339; also: potency is read from the fitted curve at half-maximal effect; % is scaled to controls: 0 for no effect and ±100 for the full control effect; nearly all actives have a fitted effect of over 50% in size
# HP1b binding inh = HP1-beta chromodomain-methylated histone interaction inhibition. P83916. AlphaScreen HP1-beta / biotin-H3K9me3 peptide binding. Potency, µM (series often up to 114 µM), for inactives: at the highest dose activity change, negative = inhibition, most hits filed as inhibitors. 390,000 tested, 0.56% active. AID 540317; also: potency is read from the fitted curve at half-maximal effect; nearly all actives have a fitted effect of over 70% in size
# Target sequence (P83916 whole entry, looked up): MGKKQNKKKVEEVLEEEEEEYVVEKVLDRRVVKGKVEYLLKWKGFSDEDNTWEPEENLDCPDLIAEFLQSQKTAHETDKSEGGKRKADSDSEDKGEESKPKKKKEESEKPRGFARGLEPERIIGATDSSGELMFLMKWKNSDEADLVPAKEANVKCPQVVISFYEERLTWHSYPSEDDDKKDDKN
#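 AlphaScreen: HP1-beta (50 nM) preformed 30 min with biotin-H3(1-18)K9me3 peptide (50 nM) in PBS pH 7.4, 0.01% Tween-20. Compound added for 30 min at RT, then streptavidin donor/nickel chelate acceptor beads (10 ug/mL) for 30 min.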
# BAZ2B block = BAZ2B (human) inhibition; Q9UIF8; 360,000 tested, 4.4% active; AlphaScreen BAZ2B-H3K14Ac peptide displacement; Potency, µM (titrated, usually from 114 µM), without a hit: top-dose activity change, negative = inhibition, actives largely listed as inhibitors; also: potency is read from the fitted curve at half-maximal effect; % is scaled to controls: 0 for no effect and ±100 for the full control effect; nearly all actives have a fitted effect of over 60% in size
#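 Protein-peptide AlphaScreen: BAZ2B 50 nM, b-H3K14Ac 50 nM, 1x PBS pH 7.4 + 0.01% Tween-20. Preincubation 30 min RT; cpd 30 min RT (top 110 uM); beads 20 min RT, light-protected.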
# L3MBTL1 block = blocks human L3MBTL1 | Q9Y468 | AlphaScreen L3MBTL1–H3K9me1 peptide binding | Potency, µM (top dose mostly 57.1 µM), for inactives: at the highest dose activity, negative = inhibition, most hits filed as inhibitors | 230,000 tested, 0.66% active | AID 485360; also: potency is read from the fitted curve at half-maximal effect; % is scaled to controls: 0 for no effect and ±100 for the full control effect; nearly all actives have a fitted effect of over 60% in size
#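 Read-out is AlphaScreen signal from streptavidin donor and nickel chelate acceptor beads (10 ug/mL final each) bridging L3MBTL1 (50 nM) and biotinylated K9-monomethylated H3(1-15) peptide (75 nM), after 30 min compound exposure at room temperature.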
# Numbers without * were called inactive; ? = inconclusive; / = no result given; ! = a repeat was not active; [ ] = another dose, or the depositor's remark. Unless noted, calls follow the shape of the dose curve; as a rule, active = well fitted inhibition curve with a large enough effect; inconclusive = small, poorly fitted or top-dose-only effect; inactive = no such curve, though single readings can be large or run the other way.
SMILES,G9a inh,PI5P4Ka inh,JMJD2A Tudor inh,HP1b binding inh,BAZ2B block,L3MBTL1 block
COCCNCC1C(Oc2ccc(Cl)cc2)C(=O)N1c1ccccc1C (stereo not drawn),-19.8%,9.5,-4.4%,20.6%,-15.8%,-7.5%
O=C(NCCN1CCOCC1)c1ccc2c(c1)N(Cc1ccccc1)CCS2,50.1µM*,-3.9,?,-21.4%,-32.3%,-3.1%
O=C(c1ccc(CS(=O)(=O)c2c(Cl)cccc2Cl)o1)N1CCN(c2ccccc2)CC1,-47.0%[59 µM],/,-32.0%,10.2%,?,/
COc1ccccc1Sc1ccccc1/C=N/NC(N)=O,50.1µM*,-7.0,-0.7%,43.4%,-1.7%,-0.8%
Cc1c(NC(=O)CN2C(=O)NC(C)(c3ccc(OC(F)F)cc3)C2=O)c(=O)n(-c2ccccc2)n1C (stereo not drawn),50.1µM*,-6.4,0.0%,19.7%,0.6%,1.3%
CCSc1oc(-c2ccco2)nc1S(=O)(=O)c1ccc(F)cc1,3.98µM*,/,-14.7%,14.2%,3.2%,-8.2%
CCc1cccc(NC(=O)CS(=O)Cc2nc(-c3ccc(C)cc3)oc2C)c1 (stereo not drawn),44.7µM*,10.9,-29.2%,0.8%,-38.9%,-3.0%
CC(=S)c1c(C)cc2cc(C)ccn12,?,1.6,25.1µM*,22.4µM*,10µM*,?
COc1ccc(Cl)cc1NC(=O)NCCn1c(=O)oc2ccc(C)cc21,-12.0%[59 µM],/,-20.4%,23.4%,-24.0%,/
O=[N+]([O-])c1ccc2c(c1Nc1ccccc1Cl)=NC1(CCCCC1)N=2,-25.7%[59 µM],0.0,?,10.0%,-32.7%,?
CSCC[C@H](NC(=O)OC(C)(C)C)c1nnc(SCC=C(C)C)o1,50.1µM*,0.2,-27.0%,16.3%,-3.7%,0.1%
C=C(C)CSc1nc2sc3c(c2c(=O)n1CCCC)CCCC3,25.6%[59 µM],/,55.2%,111.0%,9.4%,/
C=C1CCN(C(C)C(=O)OCc2ccc(C)cc2)S(=O)(=O)c2ccccc21 (stereo not drawn),/,/,32.4%,94.1%,/,/
Cc1ccc(S(=O)(=O)c2nc(-c3ccco3)oc2SCc2ccc(F)cc2)cc1,?,/,-8.9%,17.9%,-13.1%,/
COc1cc(/C=N/NC(=O)/C(=C\c2ccc([N+](=O)[O-])cc2)NC(=O)c2ccccc2)cc(OC)c1O,44.7µM*,-6.5,?,2.4%,-37.1%,/
COc1ccc(CCNc2nc(SCc3ccccc3F)nc3ccccc23)cc1OC,0.9%[59 µM],/,-6.0%,46.9%,5.3%,/
COc1ccc2[nH]c3c(c2c1)CCN1C(=O)N([C@@H](C)C(=O)NCCc2ccc(F)cc2)C(=O)[C@]31C,50.1µM*,-8.2,?,-8.1%,?,-2.8%
CCOc1ccc(-c2nc(S(=O)(=O)c3ccccc3)c(NCc3cccnc3)o2)cc1,44.7µM*,-2.3,?,5.4%,?,-20.2%
C#Cc1nc(Nc2cccc(Cl)c2)nc(NC2CCCC2)n1,/,/,-22.6%,/,/,/
COc1ccc(O[C@H]2C=C[C@@H](c3ccccc3)O[C@@H]2COC(=O)CC/C(C)=N/OC[C@@H](O)COCc2ccco2)cc1,?,/,/,/,-37.8%,-14.8%
O=C1C2C3C=CC(C4CC34)C2C(=O)N1c1ccc2c(c1)OCO2 (stereo not drawn),50.1µM*,-15.3,0.0%,46.3%,/,/
C=CCN(c1ccccc1)S(=O)(=O)c1cccc(C(=O)NC2CCN(Cc3ccccc3)CC2)c1,50.1µM*,-5.1,-29.7%,8.9%,-2.8%,-0.2%
COc1ccc(CCNCC2C(Oc3ccc(Cl)cc3)C(=O)N2c2ccccc2C)cc1OC (stereo not drawn),44.7µM*,11.4,?,5.7%,?,/
Cc1cc(C)n(CCc2nc(-c3ccco3)cs2)n1,3.55µM*,/,50.1µM*,?,50.1µM*,/
CCN1C(=O)/C(=C/c2nc3ccccc3c(=O)n2-c2ccccc2)c2ccccc21,2.7%[59 µM],3.8,?,2.8%,3.3%,-3.2%
SMILES,G9a inh,PI5P4Ka inh,JMJD2A Tudor inh,HP1b binding inh,BAZ2B block,L3MBTL1 block
Cc1occc1C(=O)NNC(=O)COc1ccc(Br)cc1Br,7.6%[59 µM],-0.7,-16.9%,26.3%,1.7%,-3.4%
COc1ccc(C(=O)NC(=S)Nc2ccc(CN3CCOCC3)cc2)cc1,44.7µM*,-6.9,-12.5%,-5.9%,-34.1%,-13.1%
COc1ccc(N2CCN(C(=O)c3ccc4c(c3)[nH]c(=S)n3c5ccccc5nc43)CC2)cc1,12.6µM*,/,/,/,?,-2.5%
CCOc1ccc(N(Cc2ccccc2)C(=O)c2nc(SC)ncc2Cl)cc1,2.0%[59 µM],/,-1.4%,38.5%,7.0%,/
COc1ccc(CNCc2ccc(F)cc2)c(OC)c1,14.7%,1.3,-17.1%,30.1%,-21.0%,1.6%
Cc1ccc(NC(=S)NCCc2ccccc2)nc1,1.58µM*,?,-20.0%,21.8%,-32.2%,-8.8%
CCCc1nccn1S(=O)(=O)c1cc(Br)ccc1OC,-5.0%[59 µM],/,1.3%,35.7%,3.2%,/
O=C(O)CCn1cc(/C=C/C(=O)c2ccc(Cl)cc2)c(-c2ccc(Br)cc2)n1,79.4µM*,-5.1,-34.8%,3.0%,-34.9%,-1.3%
COc1cc(OC)c(OC)cc1CNCCSc1nnnn1-c1ccccc1,-26.8%[59 µM],/,?,6.8%,?,/
Cc1cccc(Cc2cnc(N3C(=N)SC(c4ccccc4)C3=O)s2)c1 (stereo not drawn),7.1%[59 µM],-55.2*,-24.1%,25.5%,0.3%,8.5%
CN1C(C(=O)c2ccccc2)=C(N)c2ccccc2S1(=O)=O,-28.4%,0.2,-25.5%,20.7%,-16.1%,-24.1%
COC(=O)CCS(=O)(=O)c1ccc(Cl)cc1,12.7%,/,-4.2%,58.4%,-1.6%,/
Cc1ccc(S(=O)(=O)N2CCN(CC3CC4C=CC3C4)CC2)cc1 (stereo not drawn),7.94µM*,1.4,0.794µM*,28.2µM*,17.8µM*,/
Cc1csc(CNc2ncnc3cc(-c4ccc5c(c4)OCO5)ccc23)n1,/,/,56.2µM*,/,/,/
CCC12CN3CC(CC)(CN(C1)C3c1cc(Br)ccc1OC)C2=O (stereo not drawn),-0.1%[59 µM],/,-18.2%,7.3%,-8.1%,/
O=C1CCCN1CCCNC(=S)Nc1ccc(Nc2ccccc2)cc1,/,1.3,-14.8%,-6.8%,?,-22.6%
O=C(NC(=S)Nc1ccc(N2CCCCC2)cc1)c1ccco1,?,/,39.8µM*,15.8µM*,44.7µM*,?
CC1CC(=O)Nc2ccccc2N1S(=O)(=O)c1ccccc1 (stereo not drawn),-22.5%[59 µM],-27.5,17.8µM*,-3.0%,37.3%,0.5%
O=C(C[C@H]1C[C@H](C(=O)N2CCOCC2)[C@@]2(CCC3CCCC3)c3[nH]c4ccc(Cl)cc4c3CCN2C1=O)NCC12CC3CC(CC(C3)C1)C2,/,0.1,-30.9%,0.1%,/,-6.4%
CCOc1cccc(CN2CCC(n3nccc3NC(=O)CCCc3ccccc3)CC2)c1,/,-3.1,?,10.7%,17.4%,/
O=C1c2ccc([N+](=O)[O-])cc2S(=O)(=O)N1Cc1ccccc1,11.2µM*,2.7,?,?,?,/

# Screening data (PubChem BioAssay)
